# PAFAH1B2 inh: PAFAH1B2 enzyme inhibitors, primary screen, biochemical, fluorescence polarization, human; AID 492953, 2010; Platelet-activating factor acetylhydrolase IB subunit alpha2 (Homo sapiens), P68402; recombinant PAFAH1B2, FP-rhodamine activity probe; hit rate 1.2% among 340,000; inhibition, % at 3.39 µM;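 active = inhibition above the mean of all tested compounds plus 3 SD, cut at about 24% in these data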;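 also: 0% = enzyme with DMSO and 100% = wells lacking PAFAH1B2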
# Target sequence (P68402 whole entry, looked up): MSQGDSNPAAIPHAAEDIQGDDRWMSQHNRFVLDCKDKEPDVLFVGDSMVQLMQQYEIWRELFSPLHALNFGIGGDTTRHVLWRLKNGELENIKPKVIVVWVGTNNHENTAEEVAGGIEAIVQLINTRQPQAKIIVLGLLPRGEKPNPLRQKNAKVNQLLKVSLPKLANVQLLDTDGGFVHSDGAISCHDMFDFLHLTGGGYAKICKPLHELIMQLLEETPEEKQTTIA
# rCAG RNA binder: binders of r(CAG) RNA repeats, primary screen, biochemical, fluorescence; r(CAG) RNA repeat, TO-PRO-1 dye displacement fluorescence; inhibition, % at 3 µM; hit rate 1.3% among 370,000;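 active = inhibition above the plate cutoff, the mean of all test compounds on that plate plus 3 SD, cut at about 35% in these data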;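 also: 0% = DMSO alone and 100% = 100 µM mitoxantrone as full dye displacement; higher means more dye released from RNA so lower well fluorescence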
# PAFAH2 FP inh: PAFAH2 enzyme inhibitors, primary screen, biochemical, fluorescence polarization, human; Platelet-activating factor acetylhydrolase 2, cytoplasmic (Homo sapiens), Q99487; recombinant PAFAH2, FP-rhodamine activity probe; inhibition, % at 3.39 µM; hit rate 0.99% among 340,000; AID 492956, 2010;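 active = inhibition above the mean over all tested compounds plus 3 SD, cut at about 30% in these data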;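 also: inhibitors block probe labeling of enzyme so polarization drops; 0% = enzyme with DMSO and 100% = wells lacking PAFAH2 protein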
# ZTA DNA inh: counter-screen for EBNA-1 inhibitors: inhibitors of Epstein-Barr virus ZTA; P03206; ZTA-DNA binding, fluorescence polarization; inhibition, % at 11 µM; hit rate 0.15% among 320,000; AID 2234; in the data active = inhibition above about 33%
# Target sequence (P03206 whole entry, looked up): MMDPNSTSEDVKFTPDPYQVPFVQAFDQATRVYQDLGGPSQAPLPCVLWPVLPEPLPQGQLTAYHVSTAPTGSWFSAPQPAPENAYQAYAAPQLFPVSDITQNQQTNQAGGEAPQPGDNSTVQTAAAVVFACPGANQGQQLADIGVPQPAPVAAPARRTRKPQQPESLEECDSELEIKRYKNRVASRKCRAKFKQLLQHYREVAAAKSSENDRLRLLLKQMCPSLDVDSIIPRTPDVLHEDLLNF
# EBNA-1 inh: EBNA-1 DNA-binding inhibitors, primary screen, biochemical, fluorescence polarization. inhibition, % at 14.8 µM. AID 1950, 2009. hit rate 0.34% among 300,000; in the data active = inhibition above about 28%
# PAFAH1B3 inh: PAFAH1B3 enzyme inhibitors, primary screen, biochemical, fluorescence polarization, human. Platelet-activating factor acetylhydrolase IB subunit alpha1 (Homo sapiens), Q15102. hit rate 0.28% among 340,000. inhibition, % at 3.39 µM. AID 492972, 2010. recombinant PAFAH1B3, FP-rhodamine probe;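 active = inhibition above the screen-wide average of all tested compounds plus 3 SD, cut at about 25% in these data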;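 also: 0% = enzyme with DMSO only and 100% = wells lacking PAFAH1B3 protein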
# Target sequence (Q15102 whole entry, looked up): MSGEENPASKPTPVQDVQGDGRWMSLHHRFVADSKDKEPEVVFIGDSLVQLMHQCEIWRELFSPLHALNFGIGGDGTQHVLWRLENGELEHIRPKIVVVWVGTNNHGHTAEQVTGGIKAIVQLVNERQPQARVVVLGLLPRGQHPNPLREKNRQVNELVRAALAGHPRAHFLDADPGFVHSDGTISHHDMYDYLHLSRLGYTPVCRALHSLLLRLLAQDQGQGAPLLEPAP
# PAFAH1B3 conf FP: PAFAH1B3 enzyme inhibitors, confirmation, biochemical, fluorescence polarization, human; shares compounds with PAFAH1B3 inh; recombinant PAFAH1B3, FP-Rh activity-based probe; inhibition, % at 3.39 µM; hit rate 30% among 390; AID 493032, 2011;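 active = average inhibition over triplicate runs above the hit cutoff set in the earlier primary screen, cut at about 25% in these data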;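 also: 0% = enzyme with DMSO and 100% = wells lacking PAFAH1B3 protein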
# rCAG binder conf: small molecules binding CAG repeat RNA – biochemical, fluorescence, confirmation; hit rate 70% among 4,300; r(CAG) RNA repeat, TO-PRO-1 dye displacement fluorescence; shares compounds with rCAG RNA binder; inhibition, % at 3 µM; AID 652065, 2013;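 active = inhibition above a per-plate cutoff, the mean inhibition of sample wells plus 3 SD, cut at about 35% in these data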;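 also: loss of TO-PRO-1 fluorescence as compound displaces dye from 1x1 AA loop RNA; 0% = DMSO only wells and 100% = 100 µM mitoxantrone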
# dCAG dye counter: displacement of TO-PRO-1 from CAG DNA duplex, counter-screen for rCAG RNA repeat binder project, biochemical, fluorescence, TO-PRO-1 dye, d(CAG) DNA oligo. hit rate 94% among 4,300. inhibition, % at 3 µM. shares compounds with rCAG RNA binder. d(CAG) DNA oligo TO-PRO-1 dye displacement;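 active = inhibition above its plate's cutoff, the mean test-well inhibition plus 3 SD, cut at about 4.8% in these data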;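 also: 0% = DNA dye mix with DMSO and 100% = 100 µM mitoxantrone; hits displace the dye from DNA and so lower well fluorescence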
# The depositor's hits bear a star; . = no result given; ! = not active in a repeat. Only some compounds are listed: those with a hit (about 2.9% of all), similar ones and a draw of the others.
SMILES,PAFAH1B2 inh,rCAG RNA binder,PAFAH2 FP inh,ZTA DNA inh,EBNA-1 inh,PAFAH1B3 inh,rCAG binder conf,dCAG dye counter,others
COc1ccccc1N1C(=O)NC(=O)/C(=C/c2ccc([N+](=O)[O-])s2)C1=O,.,83.5*,.,12.2,-6.4,.,59.8*,27.8*,
COc1ccc(-n2c(-c3ccc(C)cc3)nc3ccccc3c2=O)cc1,4.7,-5.2,1.4,-10.8,-4.5,3.5,.,.,
Cc1c(C(c2ccc(Br)cc2)c2c(O)c3ccccc3oc2=O)c(=O)n(-c2ccccc2)n1C (centres undefined),1.4,1.0,2.7,-8.1,-2.6,3.3,.,.,
COc1ccc(N2C(=O)NC(=O)/C(=C/c3ccc(N4CCOCC4)cc3)C2=O)cc1,.,4.8,.,18.1,-1.2,.,.,.,
COC(=O)c1nc(-c2ccc3c(n2)C(=O)C(N)=C(OC)C3=O)c(N)c(-c2ccc(OC)c(OC)c2O)c1C,23.5,33.6,22.4,5.7,1.1,70.3*,.,.,PAFAH1B3 conf FP=66.8*
CN(C)[C@@H]1C(=O)C(C(N)=O)=C(O)[C@@]2(O)C(=O)C3=C(O)c4c(O)ccc(Cl)c4[C@@](C)(O)[C@H]3C[C@@H]12,9.4,21.9,11.7,-13.8,-8.2,14.9,.,.,
COC(=O)C1C(O)C(C)C(O)C(C)/C=C\C=C(/C)C(=O)Nc2c(C)c(OC(C)=O)c3c(c2O)C(=O)C(C)=C2OCOC(=C23)/C(C)=C/C(C)(O)C(O)C(C)C1O (centres undefined),4.7,46.6*,-5.6,-7.2,9.8,6.6,23.6,6.5*,
NCCc1cc(O)c(O)cc1O,54.6*,60.5*,71.5*,.,.,88.2*,28.3,14.1*,
CCOP(=O)(CCP(=O)(OCC)OCC)OCC.C[CH2][Sn]([Cl])([Cl])[CH2]C,2.6,2.9,0.3,.,.,6.8,.,.,
Cc1cc(C)c(Cn2c(C(=O)O)c(C=O)c3ccccc32)c(C)c1,1.7,15.1,-9.8,5.1,-12.5,-7.4,.,.,
CC[C@H]1CN(C)CCc2c([nH]c3ccccc23)C(=O)C[C@@H]1/C(=C\OC)C(=O)OC,-0.2,0.5,-1.6,5.3,-1.9,6.2,.,.,
CN(C)[C@@H]1C(=O)C(C(N)=O)=C(O)[C@@]2(O)C(=O)C3=C(O)c4c(O)cccc4[C@@](C)(O)[C@H]3[C@H](O)[C@@H]12,34.9*,69.6*,64.2*,8.2,30.0*!,57.2*,67.2*,34.1*,
O=P(NS(=O)(=O)c1ccc(Cl)cc1)(Oc1ccccc1)Oc1ccccc1,83.9*,61.5*,-3.7,-5.2,0.9,7.2,58.6*,18.5*,
CCCCn1c(NS(=O)(=O)c2ccc(C)cc2)c(C(=O)OCC)c2nc3ccccc3nc21,6.0,36.1*,6.9,12.3,3.4,40.1*,17.5,5.8*,PAFAH1B3 conf FP=7.1
O=c1[nH]c(=O)n(Cc2ccccc2Cl)c(O)c1/C=C1/C=CC=N1,-1.7,12.2,-0.1,0.8,-9.6,-2.8,.,.,
COC(=O)C(Cc1ccc(N(CCCl)CCCl)cc1)N=Cc1ccccc1O (centres undefined),8.7,-0.9,-2.0,-24.5,-16.1,13.6,.,.,
O=C(NC1CCCCC1)N1Cc2cc(-c3ccccc3)ccc2-n2nncc2C1,.,3.7,.,.,.,.,.,.,
CCC1(NS(=O)(=O)c2ccc(N)cc2)C(=O)N(C)C(=O)N(C)C1=O,-2.4,-1.9,-0.5,.,.,5.0,.,.,
COc1ccccc1N1C(=O)NC(=O)/C(=C\c2cnn(-c3ccccc3)c2)C1=O,-1.3,7.1,21.1,-8.6,4.0,-3.5,.,.,
CC(C)OP(=O)(OC(C)C)C(O)c1cccnc1 (centres undefined),0.4,-1.4,-3.7,-9.9,2.1,2.6,.,.,
CC(C)c1ccc(N2C(=O)NC(=O)/C(=C\C=C\c3ccco3)C2=O)cc1,.,44.0*,.,2.4,12.4,.,31.0,12.5*,
CCn1nc(-c2cccs2)nc2c(=O)n(C)c(=O)nc1-2,47.3*,.,55.5*,.,.,73.7*,.,.,
COC(=O)C1=C(c2ccc(F)cc2OCc2ccccc2)C[C@@H]2CC[C@H]1N2C(=O)NCCOc1ccc(OC)cc1,-2.3,3.7,-7.0,6.9,.,-3.5,.,.,
COC(=O)C1=C(c2ccc(F)cc2OCc2ccccc2)C[C@@H]2CC[C@H]1N2C(=O)NCc1ccc(Br)cc1,4.1,3.4,7.3,6.3,.,-2.2,.,.,
O=C(c1ccc(C(F)(F)F)cc1)C1CCCN(Cc2ccncc2)C1 (centres undefined),-2.6,-5.9,-7.3,8.3,11.8,-2.4,.,.,
SMILES,PAFAH1B2 inh,rCAG RNA binder,PAFAH2 FP inh,ZTA DNA inh,EBNA-1 inh,PAFAH1B3 inh,rCAG binder conf,dCAG dye counter,others
O=C(c1ccc(CNS(=O)(=O)c2ccc(Br)cc2)cc1)N1CCC2(CC1)OCCO2,1.8,-4.7,1.2,-17.6,1.2,5.5,.,.,
CCCNC(=O)c1c(N)n(CC2CCCO2)c2nc3ccccc3nc12 (centres undefined),7.8,0.6,-1.3,-9.9,-11.4,26.7*,.,.,PAFAH1B3 conf FP=11.9
CN(C)[C@@H]1C(=O)C(C(N)=O)=C(O)[C@@]2(O)C(=O)C3=C(O)c4c(O)cccc4[C@@](C)(O)C3C[C@@H]12 (some centres undefined),15.8,25.7,20.8,-3.2,3.6,29.7*,.,.,PAFAH1B3 conf FP=13.0
Oc1ccc(/C=N/NP(=S)(c2ccccc2)c2ccccc2)c(O)c1O,-2.9,36.8*,6.5,0.9,-2.9,7.6,56.0*,27.9*,
CC(C)[C@H]1C(=O)N2CCC[C@H]2[C@]2(O)O[C@](NC(=O)[C@@H]3C=C4c5cccc6[nH]cc(c56)C[C@H]4N(C)C3)(C(C)C)C(=O)N12,6.2,.,-0.9,-3.4,-1.8,31.5*,.,.,PAFAH1B3 conf FP=8.7
O=C(O)c1cc[c]([Hg][Cl])cc1,2.5,.,3.0,5.0,1.4,-4.4,.,.,
CC(=O)c1ccc2c(c1)C1C(Cl)C(Sc3ccccc3[N+](=O)[O-])CC1C(C(=O)O)N2 (centres undefined),7.7,87.1*,41.8*,-9.3,-15.8,30.8*,94.8*,72.7*,
O=C1CC(=O)N(Cc2ccccc2)C(=O)N1Cc1ccccc1,-0.2,46.3*,-0.7,.,.,1.5,8.7,6.3*,
C=CC1CN2CCC1CC2C(O)c1ccnc2ccccc12 (centres undefined),4.0,-0.1,-0.1,.,.,10.2,.,.,
COc1ccc(-n2nc(C(=O)NCC(=O)N3CCC4(CC3)OCCO4)c3ccccc3c2=O)cc1Cl,-1.9,-0.2,0.2,-10.7,0.2,3.2,.,.,

# Source: PubChem BioAssay (The Scripps Research Institute Molecular Screening Center)
